Source: PubChem BioAssay AID2314 (National Center for Advancing Translational Sciences (NCATS), 2010)
Several values for one entry are separate records, joined by “and”; a condition that tells them apart may be missing. Identical values can stand only once. Among all 300,000 compounds or so, about 37,000 (12%) were called active. What follows is part of a selection rich in actives, with near analogues and random picks from the rest. Values without a mark were called inactive. Rule as the data show it: active = max response mostly above about 13% (no sharp cut-off); inactive = mostly below about 14%.

Assay: Cycloheximide Counterscreen for Small Molecule Inhibitors of Shiga Toxin; also: read at 38.3 µM for the half of the compounds with a filed dose; 0% is about no effect
Conditions: cell reporter, cycloheximide protein synthesis inhibition counterscreen; active compounds read high

Row | Structure (SMILES) | max response
1 | O=C(COc1ccc(Cl)cc1)NCCC1=CCCCC1 | -4.36%
2 | COc1ccccc1-c1nnc(SCC(=O)Nc2cc(C)on2)o1 | 2.69%
3 | Cc1cc(C)c(OCC(=O)N(Cc2cccs2)C2CCS(=O)(=O)C2)c(C)c1 (centres undefined) | 8.48%
4 | N#Cc1ccc(CSc2nnc3ccccn23)cc1 | 5.39%
5 | Clc1ccc(-c2cc(COc3ccccc3)no2)cc1Cl | -2.19%
6 | CCCn1c2ccccc2c2cnn(CC(=O)NCCCN3CCCCC3CC)c(=O)c21 (centres undefined) | -4.88%
7 | COCc1cc(=O)oc2cc(NS(=O)(=O)c3ccc(C)cc3)ccc12 | 2.21%
8 | O=C(Nc1ccccc1)Nc1nnc(COc2ccccc2F)s1 | 0.805%
9 | Cc1cc(C=O)c(C)n1-c1ccc(NC2CCCCC2)c([N+](=O)[O-])c1 | 6.55%
10 | COc1ccc2c(c1)CCc1cn3ncc(C#N)c3nc1-2 | -3.03%
11 | CCOC(=O)N1CCN(S(=O)(=O)N2CCCC(C(=O)NCCCN3CCC(C)CC3)C2)CC1 (centres undefined) | 1.6%
12 | CCCN(CCC)S(=O)(=O)c1ccc(C(=O)N2CC3CCC(CC3)C2)cc1 | -1.36%
13 | CCOC(=O)c1cn(Cc2cccc(C)c2)nn1 | -0.759%
14 | c1ccc(NCc2cccc3ccccc23)nc1 | 9.29%
15 | O=C(C[n+]1ccccc1)N/N=C/c1ccc(O)cc1 | -3.62%
16 | COc1ccc(CN(C)C(=O)CC(c2ccccc2)c2ccccc2)cc1 | -2.05%
17 | Cc1ccc(-c2cc(C(=O)N/N=C/C=C/c3ccco3)c3ccccc3n2)cc1C | 26.2%
18 | CC(C)c1ccc(S(=O)(=O)N2CCC3(CC2)OCCO3)cc1 | -1.14%
19 | CC(C)Nc1ccc(-n2nc3ccccc3[n+]2[O-])cc1 | 25.2% (active)
20 | CC(=O)NN1C(=O)c2ccccc2NC1c1ccccc1 (centres undefined) | -3.65%
21 | O=C(Nc1ccccc1Cl)c1ccc2nsnc2c1 | 30.7% (active)
22 | Cc1cccc(Nc2ccccc2C(=O)NCc2ccco2)c1C | -4.07%
23 | COc1ccc(N2CCC(CNC(=S)Nc3c(C)cccc3C)C2)cc1 (centres undefined) | -1.13%
24 | CNC(=O)[C@]1(C(F)(F)F)C[C@H](CCc2ccccc2)CCCO1 | 3.47%

Row | Structure (SMILES) | max response
25 | CNC(=O)c1cccc2nc3ccccc3nc12 | 1.67%
26 | CC(=O)Nc1ccc(S(=O)(=O)NCC(=O)OCc2cc(=O)oc3ccc4ccccc4c23)cc1 | -2.56%
27 | CSc1cccc(NC(=O)CN2C(=O)COc3ccc(S(=O)(=O)N4CCOCC4)cc32)c1 | -0.43%
28 | COC(=O)c1ccc(NC(=O)c2cc3c(CO)cnc(C)c3oc2=Nc2cccc(C(N)=O)c2)cc1 | -3.69%
29 | CCn1c(CNC(=O)c2cc(OC)c(OC)c(OC)c2)cc2cc(C)ccc21 | -0.507%
30 | COc1cccc2sc(N(CCCN(C)C)C(=O)CCS(=O)(=O)c3ccccc3)nc12 | 11.6%
31 | CCCC1=Nc2cc(C(=O)NCCN3CCCC3)ccc2Sc2ccccc21 | -5.31%
32 | O=C(Nc1ccccc1)C1CCN(C(=O)c2ccc(Br)cc2)CC1 | 11.6%
33 | C/C(=N\NS(=O)(=O)c1cccc([N+](=O)[O-])c1)c1cc2ccccc2o1 | 1.29%
34 | COc1ccc(NC(=O)NNC(=O)COc2cc(C)c(Cl)c(C)c2)c(OC)c1 | 0.264%
35 | Cc1ccc(-c2nc(C)sc2CC(=O)OCC(=O)Nc2c(F)cccc2F)cc1 | 1.62%
36 | CCc1nc(Nc2ccc3nccnc3c2)c2oc3ccccc3c2n1 | 12.4% (active)
37 | O=C(Cc1ccccc1)Nc1c(C(=O)N2CCCCCC2)cnn1-c1ccccc1 | -1.98%
38 | O=C(Nc1ccc2c(c1)OCCO2)c1ccncc1 | 33.1% (active)
39 | O=C1N=C2SCCN2/C1=C\c1c(Cl)cccc1Cl | 1.23%
40 | O=C(O)CCCC(=O)N1N=C(c2ccco2)CC1c1ccco1 (centres undefined) | -3.77%
41 | COc1ccccc1NC(=O)C1CCN(C(=O)c2ccc(C(C)(C)C)cc2)CC1 | -1.21%
42 | CC(C)(C)[C@H]1C=C(C(=O)NCc2ccccc2)O[C@@H](OCc2ccc(CO)cc2)C1 | -1.33%
43 | O=C(Nc1ccccc1C(=O)NCC1CCCO1)c1ccccc1F (centres undefined) | 14.1%
44 | CC(=O)NC1=NN(C(C)=O)C(C)(c2ccc(Cl)s2)S1 (centres undefined) | -1.1%
45 | O=C1c2ccccc2-c2ncnc3c(N4CCOCC4)cc(N4CCOCC4)c1c23 | -4.86%
46 | CC1CCCC(NC(=O)CN2CCN(Cc3ccc(Cl)cc3)C2=O)C1C (centres undefined) | -4.51%
47 | O=C(CCS(=O)(=O)c1ccccc1)Nc1nc2c(s1)CCCC2 | 5.94%
48 | O=C(Nc1cccn(Cc2c(Cl)cccc2Cl)c1=O)c1ccc(Cl)cc1 | 1.71%

Row | Structure (SMILES) | max response
49 | O=C1CSC(=S)N1/N=C/c1ccc(O)c([N+](=O)[O-])c1 | 2.96%
50 | CCN1CCN(c2nc(Nc3cc(OC)ccc3OC)nc(Nc3cc(OC)ccc3OC)n2)CC1 | -2.31%
51 | CC1CCCC(C)N1C(=O)CSc1nnnn1C1CCCC1 (centres undefined) | 25.7% (active)
52 | O=C(Nc1ccc(Cl)cc1)OCc1cc(-c2ccccc2)on1 | 22.5% (active)
53 | COc1cccc(NC(=O)C(Sc2nc3ccccc3c(=O)n2CC(C)C)c2ccccc2)c1 (centres undefined) | 0.135%
54 | Cc1cccc(C(=O)OCC(=O)Nc2ccc(F)cc2)c1 | 10% (active)
55 | Cc1ccccc1CSc1nnc(-c2ccccn2)n1N | 27% (active)
56 | CN(CC(=O)N1CCN(c2ccccc2)CC1)S(=O)(=O)c1cccs1 | 29% (active)
57 | CCc1ccc(C(=O)COC(=O)c2ccco2)cc1 | 42.3% (active)
58 | CN(C)c1ccc(/C=C/C(=O)c2ccc(O)cc2)cc1[N+](=O)[O-] | 61.3% (active)
59 | Cn1cc[n+](C)c1COc1ccc(C=O)cc1 | 1.36%
60 | Cc1c(Cc2ccccc2)c(=O)oc2cc(OCC(N)=O)ccc12 | 1.87%
61 | O=C(Nc1ccccc1F)C1C2C=CC3(O2)C1C(=O)N(c1cccnc1)C3C(=O)NC1CCCCC1 (centres undefined) | 41.8% (active)
62 | O=C(Nc1ccc(N2CCOCC2)c(Cl)c1)c1ccc(S(=O)(=O)N2CCOCC2)cc1 | 5.48%
63 | C=CCn1cc(Cl)cc(C(=O)Nc2ccccc2)c1=O | 14.1% (active)
64 | CCC(C)NC(=O)c1ccc(N2CCC3(CC2)OCCO3)c([N+](=O)[O-])c1 (centres undefined) | 20% (active)
65 | CN1CCN(c2ccccc2NC(=O)COc2ccc(C3CCCCC3)cc2)CC1 | -1.31%
66 | COc1ccc(N2CCN(C(=O)/C(C#N)=C/c3ccccc3)CC2)cc1 | 14.2% (active)
67 | N#C/C(=C(/O)COc1cccc2ccccc12)c1nc2ccccc2[nH]1 | 2.08%
68 | Cc1ccc(-c2csc(N3CCN(c4cc5c(cc4Cl)nc(-c4ccncc4)n5CCOCCO)CC3)n2)cc1 | -1.79%
69 | CCOc1ccc(CCNC(=O)C(CC)n2nc(C)n3c(cc4sccc43)c2=O)cc1OCC (centres undefined) | -1.8%
70 | Cc1ccccc1Nc1c(-c2ccccc2)nc2ncccn12 | -1.21%
71 | N=C1C(c2nc3ccccc3s2)=C(O)CN1NC(=O)c1ccc([N+](=O)[O-])cc1 | 38.2% (active)
72 | O=C(N/N=C/c1cccnc1)c1ccc(NC(=O)c2ccc(F)cc2)cc1 | -1.26%

Row | Structure (SMILES) | max response
73 | COc1ccc(OC)c(CCNC(=O)c2nn(C)c3c2CS(=O)(=O)c2ccccc2-3)c1 | -1.16%
74 | Cc1ccc(CNC(=O)C2CCN(S(=O)(=O)c3ccc4nc5c(c(C(=O)O)c4c3)CC(C)CC5)CC2)cc1 (centres undefined) | -2.65%
75 | CCOC(=O)/C(=C\c1ccc([N+](=O)[O-])cc1)C(=O)c1cc(C(C)=O)c(Nc2ccccc2)s1 | -4.46%
76 | CSc1nc(O)c(Cc2ccccc2)c(=O)[nH]1 | -3.85%
77 | CCOC(=O)C1(Cc2ccccc2C)CCCN(C(=O)CN2C(=O)CSC2=O)C1 (centres undefined) | 42.6% (active)
78 | O=C(COC(=O)c1cc2c(s1)CCCC2)NCc1ccccc1Cl | -0.034%
79 | COc1ccc(CN2CCc3nc(Nc4ccccc4)ncc3C2)c(OC)c1OC | 12.2%
80 | O=C(Nc1ccc(Oc2ccccc2)cc1)c1ccco1 | 37.5% (active)
81 | Cc1ccc(OCc2n[nH]c(=S)n2-c2ccc(C)cc2)cc1 | -1.5%
82 | Cc1cc(=O)[nH]c(Nc2cccc(Br)c2)n1 | -1.7%
83 | Cc1ccc(S(=O)(=O)N[C@@H](Cc2ccccc2)C(=O)N2CCC(C(=O)N[C@H](C(=O)O)C(C)O)CC2)cc1 (some centres undefined) | -0.605%
84 | Cc1ccsc1-c1cc(C(=O)O)c2c(ccc3ccccc32)n1 | 16.2%
85 | Cn1c(CNC(=O)c2ccccc2F)nnc1SCc1ccc(F)cc1 | 6.96%
86 | COc1ccc(C(=O)/C=C/c2ccc(-c3ccccc3)cc2)cc1CSCC(=O)O | 16.5%
87 | Cc1ccc(Oc2cnn(-c3ccccc3)c(=O)c2Br)cc1 | 12.3%
88 | CC1(C)SC2C(NC(=O)COc3ccccc3)C(=O)N2C1C(=O)O (centres undefined) | -0.647%
89 | O=C(O)Cc1csc(-c2cccc(Oc3ccccc3)c2)n1 | -1.21% and 2.4%
90 | Cc1ccc(OCCCC(=O)Nc2ccc(S(=O)(=O)Nc3cc(C)nc(C)n3)cc2)cc1 | -2.32%
91 | O=C(Nc1ccc(Br)cn1)c1ccc([N+](=O)[O-])o1 | 48.9% (active)
92 | O=C(COC(=O)c1cccc(Br)c1)Nc1cccc2c1C(=O)c1ccccc1C2=O | 25.2% (active)
93 | COc1cccc(COc2ccc(N(C)S(=O)(=O)c3ccccc3)cc2)c1 | -0.489%
94 | COc1cccc(/C=C/C(=O)Nc2ccc3c(c2)OCCO3)c1 | 51.1% (active)
